# PREPL inhibitor: inhibits the human prolyl oligopeptidase-like enzyme | recombinant PREPL, fluorescence polarization activity-based probe | inhibition, % at 5.96 µM | 320,000 compounds, 0.68% hits; in the data active = inhibition above about 43%;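 also: 0% = enzyme with DMSO and 100% = wells lacking enzyme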
# Rpn11 block: inhibitors of human proteasome Rpn11; O00487; human 26S proteasome, Ub4-pepOG fluorescence polarization; 20S core pre-blocked with epoxomicin; inhibition, % at 20 µM; 360,000 compounds, 0.59% hits; AID 588493;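 active = inhibition at 20 µM, scaled to each plate's controls, above about 33%, limit read from the data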
# Target sequence (O00487 whole entry, looked up): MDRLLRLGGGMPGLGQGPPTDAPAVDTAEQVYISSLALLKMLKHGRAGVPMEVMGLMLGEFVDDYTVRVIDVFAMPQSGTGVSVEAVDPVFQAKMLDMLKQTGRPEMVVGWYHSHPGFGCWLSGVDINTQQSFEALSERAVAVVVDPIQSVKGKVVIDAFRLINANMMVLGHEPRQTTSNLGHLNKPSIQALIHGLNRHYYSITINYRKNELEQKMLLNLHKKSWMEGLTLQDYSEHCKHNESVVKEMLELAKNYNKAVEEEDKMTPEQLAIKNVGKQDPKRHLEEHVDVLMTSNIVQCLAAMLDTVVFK
# PP1 counter: counter-screen for PP5 inhibitors: inhibitors of human PP1-alpha; P62136; purified PP1alpha, OMFP fluorescence; inhibition, % at 6.7 µM; 320,000 compounds, 0.9% hits;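 active = inhibition above the mean inhibition of all tested compounds plus 3 SD, computed separately for each screening campaign, cut at about 15% in these data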
# Target sequence (P62136 whole entry, looked up): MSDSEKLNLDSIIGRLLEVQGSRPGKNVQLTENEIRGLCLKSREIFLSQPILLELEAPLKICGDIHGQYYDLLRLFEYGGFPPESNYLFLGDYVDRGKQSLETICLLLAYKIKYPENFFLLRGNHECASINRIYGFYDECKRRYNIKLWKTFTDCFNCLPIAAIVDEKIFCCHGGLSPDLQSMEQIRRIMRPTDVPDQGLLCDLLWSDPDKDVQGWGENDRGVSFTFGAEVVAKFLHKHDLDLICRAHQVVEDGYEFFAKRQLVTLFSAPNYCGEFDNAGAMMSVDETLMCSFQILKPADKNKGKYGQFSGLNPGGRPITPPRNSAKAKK
# PP5 primary: PP5 (human) phosphatase inhibition; P53041; purified PP5c, OMFP substrate fluorescence; inhibition, % at 6.7 µM; 320,000 compounds, 0.18% hits; AID 1987;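 active = inhibition above the campaign's mean inhibition across all tested compounds plus 3 SD, cut at about 9.5% in these data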;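 also: 0% = DMSO only and 100% = 100 µM cantharidin control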
# NadD block: blocks S. aureus nicotinate mononucleotide adenylyltransferase; purified NadD enzyme, colorimetric absorbance read-out; inhibition, % at 20 µM; 360,000 compounds, 0.78% hits; in the data active = inhibition above about 26%
# NadD inh conf: NadD (S. aureus) inhibition, single concentration confirmation; shares compounds with NadD block; purified S. aureus NadD, colorimetric enzyme assay; inhibition, % at 20 µM; 2,000 compounds, 13% hits; AID 624309; in the data active = inhibition mostly above about 42%, no sharp cut-off; inactive = mostly below about 42%
# The depositor's hits bear a star; . = no result given; ! = not confirmed by another sample. This is a sample that favours compounds with a hit; in the whole collection about 2.4% have one here.
SMILES,PREPL inhibitor,Rpn11 block,PP1 counter,PP5 primary,NadD block,NadD inh conf
O=C1c2ccccc2C(=O)N1CCc1c(-c2[nH]c3ccccc3c2CCN2C(=O)c3ccccc3C2=O)[nH]c2ccccc12,.,2.7,.,.,31.1*,3.1
Cc1cccc(C)c1Nc1nnc(SCc2nc3ccccc3c(=O)[nH]2)s1,1.1,-2.2,-3.4,1.4,3.0,.
CNc1ccc(Br)cc(C(=O)/C=C/c2cccc(Cl)c2Cl)c1=O,.,35.9,.,.,48.7*,15.7
COc1cc(/C=C2\SC(=Nc3ccccc3)NC2=O)cc(Cl)c1O,-11.7,.,-7.9,-8.0,13.7,.
c1ccc(-c2ccc(CN3C[C@@H]4C(c5ccccc5)C5(c6cccnc6)CC4(C5)[C@H]3c3ccccc3)cc2)cc1 (stereo partly drawn),12.2,9.6,13.5,2.3,52.3*,28.1
CC(C)C[C@H]1CNC(=S)N1C[C@H]1CCCN1C[C@H](CC(C)C)N1C[C@H](Cc2ccccc2)N(CCc2ccccc2)C1=S,.,9.9,.,.,8.8,.
CC(C)CN1CCC1(C)C(=O)Nc1cc(-c2ccccc2)nn1C (stereo not drawn),.,-2.0,.,.,-5.1,.
O=c1[nH]c(CN2CCN(c3ccc(O)cc3)CC2)nc2scc(-c3ccc(Cl)cc3)c12,35.7,9.2,5.0,2.9,37.0*,22.6
O=[N+]([O-])c1cc2c(c(CSc3nnnn3-c3ccc(O)cc3)c1)OCOC2,-0.1,-8.6,0.3,1.9,-4.6,.
COc1ccc2c(c1)nc(-c1cccc(Br)c1)c(=O)n2C(c1ccccn1)c1nc2ccccc2[nH]1 (stereo not drawn),.,-3.4,.,.,46.4*,31.5
Cc1ccc2nc3c(cc2c1)CN(Cc1ccco1)C(=NCC1CCCO1)S3 (stereo not drawn),-3.7,12.5,2.3,-0.6,45.2*,9.8
O=C(C1=C[C@@H]2[C@H]3C(=O)N(c4ccc(Cl)cc4)C(=O)[C@H]3[C@@H](C(=O)c3ccc(Cl)cc3)N2C=C1)c1ccccc1,-4.9,17.0,13.7,1.8,43.4*,0.0
Cc1cn([C@H]2C[C@H](O)[C@@H](CCC(=O)NCc3ccccc3)O2)c(=O)[nH]c1=O,.,-3.0,.,.,-4.2,.
COc1ccccc1CN1CC(=O)N2CSC[C@H]2C1=O,-0.6,4.2,-2.2,-6.0,-0.2,.
Cc1ccc(-c2cc(-c3ccccc3Cl)c(C#N)c(N)n2)o1,17.9,2.8,8.3,0.7,68.4*,57.2*
COc1cc(/C=C2\SC(=S)N(NC(=O)c3ccc(O)c(OC)c3)C2=O)ccc1O,-166.5,.,4.1,-1.1,1.7,.
O=C(/C=C/c1ccc2ccccc2n1)c1cc(Cl)ccc1O,0.9,.,4.4,-0.9,32.6*,35.6
CCOC(=O)C1=C(N)n2c(s/c(=C\c3ccco3)c2=O)=C(C(=O)OCC)C1c1ccco1 (stereo not drawn),5.8,12.0,-6.2,-0.3,21.1,.
COc1ccccc1N(C)S(=O)(=O)c1ccc(C(=O)NCc2ccccc2CN2CCCC2)cc1,.,-56.2,.,.,4.1,.
O=C(O)c1cccc(NC(=S)N/N=C/c2ccccc2OCc2ccc(Br)cc2)c1,-20.7,7.7,17.0*,-3.9,45.3*,64.1*
Cc1cc(NS(=O)(=O)c2ccc(NC(=O)c3cc4c(=O)n5ccccc5nc4s3)cc2)nc(C)n1,.,16.9,.,.,31.4*,46.0
O=C1CC(=C2c3ccccc3-c3ccccc32)C(=O)N1CCN1CCN(c2cccc(Cl)c2)CC1,12.8,6.5,16.2*,3.5,68.9*,60.3*
CNS(=O)(=O)c1ccc(C(=O)NCC(=O)NC(C)c2cccs2)cc1 (stereo not drawn),12.8,-0.1,-1.5,3.7,2.7,.
CC1CC(C)(C)CC2(C1)NC(=O)N(CC(=O)Nc1cc([N+](=O)[O-])ccc1F)C2=O (stereo not drawn),33.1,-21.2,-1.2,1.5,1.4,.
Cc1cc(C)n(-c2nc(N(c3ccccc3)c3ccccc3)nc(-n3nc(C)cc3C)n2)n1,-0.2,19.8,13.7,-1.0,42.4*,21.5
SMILES,PREPL inhibitor,Rpn11 block,PP1 counter,PP5 primary,NadD block,NadD inh conf
Cc1cccn2c(=O)c3cc(C#N)c(=NC(=O)c4ccccc4)n(Cc4ccco4)c3nc12,-8.2,-20.3,12.3,1.6,32.0*!,11.8
Cn1c(=O)n(Cc2ccccc2Cl)c(=O)c2c1[nH]c(=S)n2C,3.6,-3.6,0.7,0.8,39.1*,32.5
COc1cc(C2C(C#N)=C(N)Oc3c2ccc2ccccc32)ccc1OCC(=O)Nc1ccc(C)cc1 (stereo not drawn),33.1,12.2,6.8,4.6,40.3*,37.2
CCCCCc1cc(=O)oc2c(C(CCN(CC)CC)c3ccc(N(C)C)cc3)c(OC)cc(OC)c12 (stereo not drawn),29.1,8.6,9.1,4.2,0.6,.
COc1cccc(-n2c(SCC(=O)Nc3sc4c(c3C(N)=O)CCC4)nc3ccccc3c2=O)c1,-12.1,5.6,5.7,5.7,31.7*,-13.9
O=C(Nc1cnn(Cc2ccccc2)c1)NC12CC3CC(CC(C3)C1)C2,1.1,-6.0,-0.2,3.0,-0.1,.
COc1ccc2c(c1)C=Cc1ccccc1O2,17.6,.,2.0,1.6,.,.
COC(=O)Cn1c(=NC(=O)c2sc3ccccc3c2Cl)sc2cc(S(N)(=O)=O)ccc21,-3.7,-8.6,26.2*,-0.6,36.9*,7.3
COC(=O)/C=c1\[nH]c2nnc(C)n2c1=O,-1.9,2.2,0.4,-0.9,5.1,.
CCOc1ccccc1N1CCN(C(=O)c2ccc3[nH]c4c(c3c2)CCCC4)CC1,23.6,-1.7,-0.9,3.3,5.7,.
CC(C)C[C@@H](CNCC(=O)[C@H](Cc1c[nH]c2ccccc12)NC(=O)c1[nH]cnc1C(=O)N[C@@H](C)CN)NC(=O)c1nc[nH]c1C(=O)N[C@@H](Cc1ccccc1)C(=O)O,.,-9.2,.,.,33.9*,43.3
N#CCCN1CCN(Cn2c3ccccc3c3ccccc32)CC1,6.8,-1.3,-1.8,2.9,-7.3,.
COc1ccc(-n2c(=S)[nH]c3c(sc(=S)n3-c3ccccc3)c2=O)c(OC)c1,-7.4,1.1,-1.9,-1.8,29.5*,14.2
O=C(NC(=S)N1CCN(c2ccc([N+](=O)[O-])cc2)CC1)c1ccccc1F,9.0,-0.2,6.3,4.6,-4.0,.
Cc1ccc(C(=O)NN2CC(O)=C(c3nc(-c4cccc([N+](=O)[O-])c4)cs3)C2=N)cc1,22.9,1.2,17.4*,3.2,33.4*,-4.2
Cc1ccc(/C=N/NC(=O)CSc2nc3ccccc3c(=O)n2-c2ccccc2)s1,14.4,16.7,5.2,1.3,-1.3,.
NC(=O)c1ccc(NC(=O)COC(=O)/C=C/c2ccc(Br)o2)cc1,7.3,6.2,.,.,4.5,.
COc1cc(/C=C/C(=O)c2ccc(NS(=O)(=O)c3ccc(C)cc3)cc2)cc(OC)c1O,13.2,26.4,-4.0,0.4,32.0*,45.7
COc1cnc(-c2ccccn2)nc1N(C)C,0.2,-2.1,3.9,2.3,-3.6,.
Fc1cc(NC(=S)NCc2ccc(CNC(=S)Nc3ccc(Cl)c(F)c3)cc2)ccc1Cl,-10.5,5.3,-1.4,-1.2,35.6*,39.2
O=C1CCCC2=C1C1(CCCC1)N=C(Nc1nc3cc(-c4ccccc4)ccc3o1)N2,.,15.4,.,.,39.6*,12.6
COc1ccc(NC(=O)C2C3C=CC(O3)C2C(=O)O)cc1 (stereo not drawn),2.0,3.3,-1.2,6.6,-0.8,.
